# Several values for one entry are separate records, joined by “and”; a condition that tells them apart may be missing. Equal values may be shown once. About 660 (0.18%) of roughly 370,000 compounds were called active. Many of the other results were omitted from the sample, so actives are more common in it than they were. Unmarked numbers belong to inactive results. Cut-off read from the data, not from the text of the source: active = inhibition above about 11%; inactive = the rest.
# Biological target: 1-phosphatidylinositol 4,5-bisphosphate phosphodiesterase beta-3 (Homo sapiens) (UniProt Q01970)
# Sequence (Q01970 whole entry, looked up): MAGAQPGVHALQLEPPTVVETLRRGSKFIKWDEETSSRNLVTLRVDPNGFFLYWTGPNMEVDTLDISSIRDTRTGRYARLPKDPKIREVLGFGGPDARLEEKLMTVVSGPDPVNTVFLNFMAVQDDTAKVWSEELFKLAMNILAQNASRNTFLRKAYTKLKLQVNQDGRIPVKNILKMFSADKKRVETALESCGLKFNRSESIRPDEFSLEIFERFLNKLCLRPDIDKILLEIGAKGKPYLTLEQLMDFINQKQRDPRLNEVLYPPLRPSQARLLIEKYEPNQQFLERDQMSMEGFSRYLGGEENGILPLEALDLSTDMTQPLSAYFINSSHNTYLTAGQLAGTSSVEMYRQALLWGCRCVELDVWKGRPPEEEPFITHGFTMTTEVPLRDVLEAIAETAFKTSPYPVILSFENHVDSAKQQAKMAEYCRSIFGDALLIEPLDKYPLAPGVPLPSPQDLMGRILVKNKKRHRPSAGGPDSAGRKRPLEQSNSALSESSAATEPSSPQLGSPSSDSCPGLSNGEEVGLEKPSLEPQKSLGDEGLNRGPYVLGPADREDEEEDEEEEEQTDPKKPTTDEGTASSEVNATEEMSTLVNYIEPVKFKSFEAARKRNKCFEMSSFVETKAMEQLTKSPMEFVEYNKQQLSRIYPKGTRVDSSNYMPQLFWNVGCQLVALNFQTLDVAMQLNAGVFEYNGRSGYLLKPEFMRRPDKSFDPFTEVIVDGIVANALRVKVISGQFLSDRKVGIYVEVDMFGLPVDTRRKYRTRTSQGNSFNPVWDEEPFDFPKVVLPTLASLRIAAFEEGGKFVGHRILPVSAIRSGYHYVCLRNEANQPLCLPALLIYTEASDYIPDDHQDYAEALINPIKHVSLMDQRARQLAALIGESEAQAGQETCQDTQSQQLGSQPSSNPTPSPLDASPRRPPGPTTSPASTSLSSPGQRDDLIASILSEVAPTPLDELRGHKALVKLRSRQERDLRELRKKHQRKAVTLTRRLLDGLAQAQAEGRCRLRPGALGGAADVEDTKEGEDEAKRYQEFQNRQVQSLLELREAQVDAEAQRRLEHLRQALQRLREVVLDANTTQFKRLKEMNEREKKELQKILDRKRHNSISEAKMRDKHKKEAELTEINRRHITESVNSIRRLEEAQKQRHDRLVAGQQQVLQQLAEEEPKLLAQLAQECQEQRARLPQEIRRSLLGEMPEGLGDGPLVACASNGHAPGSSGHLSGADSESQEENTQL
# Experiment: phospholipase C beta3 enzyme inhibition – biochemical, fluorescence, primary screen (AID 720704);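 note: 0% = median of compound wells on plate and 100% = full blocker control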
# Details: Purified PLC-beta3, fluorogenic substrate, at 12.2 µM, stronger effect = higher value
row,SMILES,inhibition
1,CCN(CC(=O)Nc1ccc2c(c1)OCCO2)Cc1cc(=O)oc2cc(C)c(C)cc12,-6.71%
2,COc1ccc([N+](=O)[O-])cc1N(CC(O)CN(CC(C)C)CC(C)C)S(=O)(=O)c1ccc(C)cc1 (centres undefined),-4.79%
3,Cc1ccc(C)c(NC(=O)C2CCCN2C(=O)OC(C)(C)C)c1 (centres undefined),5.04%
4,CC(C)(C)OC(=O)Nc1ccc([C@@H](NC(=O)OC(C)(C)C)C(=O)OC(C)(C)C)cc1,6.19%
5,CCOc1ccc2nc(Cl)c(C3CC(c4ccccc4)=NN3C(=O)c3cccs3)cc2c1 (centres undefined),-0.32%
6,Cc1ccc(C(=O)OCC(=O)Nc2ccc(Cl)cn2)cc1S(=O)(=O)N1CCOCC1,-6.74%
7,CCN1CN(Cc2ccccc2)CNC1=S,6.18%
8,CO/N=C(/CS(=O)(=O)c1ccc(Br)cc1)c1ccc(OC)cc1,0.43%
9,NC(=O)C1CC=CCC1C(=O)OCC(Cl)=C(Cl)Cl (centres undefined),-21%
10,COc1ccccc1CCNC(=O)C1CCN(c2nc(C)cc(C)n2)CC1,1.47%
11,Cc1cc(C)c(OCC(=O)N(Cc2cccs2)C2CCS(=O)(=O)C2)c(C)c1 (centres undefined),-6.39%
12,O=C(NCc1ccccc1)c1onc(CSc2nc3ccccc3[nH]2)c1C(=O)NCc1ccccc1,8.62%
13,Cc1cc(NC(=O)COc2ccccc2C#N)no1,-4.84%
14,COCCCn1cc(CN2CC(N(C)C)CS2(=O)=O)nn1 (centres undefined),-1.16%
15,CCNC(=S)N1CCC(c2nc3cc(C)c(C)cc3[nH]2)CC1,0.08%
16,Cc1ccc(NC(=O)C(C)OC(=O)Cc2c[nH]c3ccccc23)cc1S(=O)(=O)N1CCOCC1 (centres undefined),-3.66%
17,CCOC(=O)C1CCN(C(=O)c2cccc(S(=O)(=O)N(CC)c3ccccc3)c2)CC1,-9.7%
18,CCN(C(=O)COc1cccnc1[N+](=O)[O-])C1CCS(=O)(=O)C1 (centres undefined),3.82%
19,CC(C)c1nc2oc3c(N4CCN(C)CC4)ncnc3c2c2c1CCC2,-17.2%
20,NC(=O)c1nnsc1-c1ccc(-c2snnc2C(N)=O)cc1,-6.22%
21,COC(=O)C1CC2=C(CC(C)(C)CC2=O)N(c2ccccc2)C1=O (centres undefined),-3.14%
22,O=C(c1ccc(OC2CCN(C/C=C/c3ccc(F)cc3)CC2)cc1)N1CCCCC1,-10.6%
23,O=C(NCCCN1CCCC1=O)c1cccc(S(=O)(=O)NCc2ccccc2)c1,-4.88%

row,SMILES,inhibition
1,Cc1cc(NS(=O)(=O)c2ccc(NC(=O)CSc3nnc(SCc4ccc(F)cc4)s3)cc2)nc(C)n1,-3.29%
2,COc1ccc(C(=O)NC2CC2)cc1OC1CCN(Cc2ccc(SC)cc2)CC1,-5.08%
3,CC1C(=O)Nc2ccccc2N1C(=O)c1c(F)cccc1F (centres undefined),-2.5%
4,Cc1ccc(/C=C/C(=O)O)cc1S(=O)(=O)N1CCC(Cc2ccccc2)CC1,-3.09%
5,CCn1cc(C(=O)NCCC(=O)NCCO)c(=O)c2cc3c(cc21)OCO3,-11.8%
6,Cc1cc(NC(=O)COn2nnc3ccccc32)no1,10.7% (active)
7,CC(=O)C12CC(C)=C(C)CC1CC1C3CCC4=CC(=O)CCC4(C)C3CCC12C (centres undefined),16.1% (active)
8,CC(=O)C1=C(O)C(=O)N(c2cccnc2)C1c1ccc([N+](=O)[O-])cc1 (centres undefined),4.27%
9,Cc1nc2nc(COc3ccccc3)[nH]n2c(=O)c1C,2.74%
10,Cn1ncc2c(NNC(=O)Cc3cccc4ccccc34)ncnc21,1.27%
11,CCCOc1cccc(C(=O)NCCCNC(=O)c2cccnc2)c1,-4.69%
12,Cc1ccc2nsnc2c1S(=O)(=O)N1CCCC1C(=O)O (centres undefined),5.41%
13,C=CC[C@@H](CC(=O)N[C@@H](CO)Cc1ccccc1)C(=O)NCCOC(=O)[C@@H](CC=C)CC(=O)OC(C)(C)C,2.47%
14,Cc1ccc(C(=O)N(CN2CCCC2=O)c2ccc(F)cc2)cc1,3.26%
15,COC(=O)c1ccc(COC(=O)c2cnccn2)cc1,4.2%
16,CCc1cc2c(=O)c(-c3ccon3)c(N)oc2cc1OC,-1.51%
17,COc1ccc(C)cc1NC(=O)CSc1nnc(CC(=O)Nc2ccccc2F)n1C,-4.5%
18,Oc1oc(-c2ccccc2Br)nc1/C=N/c1ccccn1,-19.8%
19,Cc1nnc(SCc2nc3ccccc3nc2C)s1,2.42%
20,C=CCN1[C@H](CC(C)C)COc2cccc(N3CCCC3)c2S1(=O)=O,-10.8%
21,CC1Cc2ccccc2N1C(=O)Cn1cnc2ccccc2c1=O (centres undefined),-1.51%
22,CCCNC(=O)NC(=O)COC(=O)CC(NC(N)=O)c1ccc(Cl)cc1 (centres undefined),0.66%
23,NNC(=O)C1CC(O)CN1S(=O)(=O)c1ccc(Cl)cc1 (centres undefined),-6.44%

row,SMILES,inhibition
1,Cc1cc2c(cc1C)NC(c1ccccn1)C1=C(CC(C)(C)CC1=O)N2 (centres undefined),-15%
2,Cc1cc2nc(SCCN3CCOCC3)[nH]c2cc1C,10.8% (active)
3,COc1ccc(OC)c(NC(=O)CSc2nc3cccnc3n2C)c1,6.47%
4,CCCCc1nc2ccccc2c(NC(=O)CN2CCN(C)CC2)c1CCC,32% (active)
5,O=C(Nc1c(C(=O)N2CCCCC2)cnn1-c1ccccc1)c1ccco1,2.51%
6,OCC1OC(n2cnc3c(N4CCCC4)ncnc32)C(O)C1O (centres undefined),-4.64%
7,O=C(c1ccc(F)cc1)N1CCCC(C(=O)N2CCCCC2)C1 (centres undefined),-6.9%
8,O=C(Nc1cccc2ccccc12)c1[nH]c(-c2ccccc2)c2c1C(=O)N(C1CC1)C2=O,-1.92%
9,CCOC(=O)c1cnc(-n2nc(C)cc2C)nc1NNc1cc(C)nc(-c2ccccc2)n1,1.49%
10,COc1ccccc1Nc1nc(N)nc(CSC(=S)N2CCOCC2)n1,-5.33%
11,CC(=O)N1c2ccc(S(=O)(=O)N3CCCC(C(=O)NCc4ccc(Cl)cc4)C3)cc2CC1C (centres undefined),-2.78%
12,Cc1cc(C)c(NC(=O)CSc2nc3ccncc3[nH]2)c(C)c1,-1.6%
13,O=S(=O)(NCCSc1ccccn1)c1ccc(Cl)cc1,4.09%
14,CCc1c(Nc2ccccc2Cl)nc(N)[nH]c1=O,1.61%
15,CC(C)C(=O)N1CCN(CCN=CC2=C(O)CC(c3ccco3)CC2=O)CC1 (centres undefined),-7.32% and -15%
16,C/C(CC(O)(/C=N/O)c1ccccc1)=N\O (centres undefined),3.84%
17,O=c1ccc2c(-c3ccccc3S(=O)(=O)O)c3ccc(O)c(O)c3oc-2c1O,11.7% (active)
18,O=C(NC1CCCCN(Cc2ccc(Cl)cc2)C1=O)c1ccc(Br)cc1 (centres undefined),-4.01%
19,O=S1(=O)C[C@@H](N2CCN(CCO)CC2)[C@H](COCc2ccccc2)N1,-7.43%
20,O=C1C(=O)N(c2ccccc2)C(c2ccccc2)C1c1ccccc1 (centres undefined),-283%
21,CCC1C(C#N)=C(SC)NC2=C1C(=O)CC(C)(C)C2 (centres undefined),-65.6%
22,NC(c1csc(NC(=O)Nc2ccccc2Oc2ccccc2)n1)c1ccccc1Cl (centres undefined),-2.19%
23,C=CC[C@@H](CC(=O)N[C@@H](CO)Cc1ccccc1)C(=O)N[C@H](COC(=O)[C@H](CC=C)CC(=O)OC(C)(C)C)Cc1ccccc1,2.78%

row,SMILES,inhibition
1,COc1cc(OC)cc(C(=O)OCC(=O)Nc2sccc2C(N)=O)c1,-6.31%
2,CCC(=O)c1ccc(OCC(=O)OCC(=O)N2CCc3ccccc3C2)cc1,-10.2%
3,CC1(C(=O)NCc2ccco2)Cc2c(-c3ccc4c(c3)OCO4)ccnc2O1 (centres undefined),-9.86%
4,Cc1ccc(S(=O)(=O)N(CC(O)CN2CCCCC2)c2cccc([N+](=O)[O-])c2)cc1 (centres undefined),-3.53%
5,COc1cccc(NC(=O)C(Sc2nc3ccccc3c(=O)n2CC(C)C)c2ccccc2)c1 (centres undefined),0.44%
6,O=C(NC(CC(=O)N1CCN(c2ccccc2)CC1)c1ccccc1)c1ccccc1Cl (centres undefined),2.68%
7,Nc1cc(N2CCCCCC2)c2nonc2c1[N+](=O)[O-],-10.7%
8,C=CCSc1nc2c(c(=O)[nH]1)C(C(C)C)C(C#N)=C(N)O2 (centres undefined),-5.98%
9,COc1ccc(C(=O)NC2(C(F)(F)F)NC(=O)N(CCCc3ccccc3)C2=O)c(OC)c1OC (centres undefined),0.7%
10,CCC(C(=O)NCCC(C)C)N(Cc1ccccc1Cl)C(=O)c1snc(C(N)=O)c1N (centres undefined),-123%
11,C=CCn1c(=O)n(C)c2c(=O)n(C)c(=O)n(C)c21,0.17%
12,COCCNc1ccc(-c2n[nH]c(=O)c3ccccc23)cc1[N+](=O)[O-],-3.71%
13,CC(=O)O[C@@]1(C(C)=O)CCC2[C@H]3C=C(C)C4=CC(=O)CC[C@@]4(C)C3CC[C@]21C (some centres undefined),-4.21%
14,CCC(=O)c1ccc(N2CCN(C(=O)c3cc([N+](=O)[O-])ccc3F)CC2)c(F)c1,-2.14%
15,Cn1ncc2c(Nc3cccc4ccccc34)ncnc21,-6.23%
16,O=C(COc1ccc(S(=O)(=O)N2CCCC2)cc1[N+](=O)[O-])N1CCCCC1,6.09%
17,C=CC[C@@H](CC(=O)NCCO)C(=O)N[C@H](C)COC(=O)[C@@H](CC=C)CC(=O)OC(C)(C)C,12.3% (active)
18,O=c1/c(=C/c2ccc(CNS(=O)(=O)c3ccccc3)o2)sc2n1CCN=2,-17.6%
19,O=C(C1CCCO1)N1CCN(C(=S)Nc2cccc(Cl)c2)CC1 (centres undefined),12.1% (active)
20,Cn1c(SCC(=O)Nc2cccc(O)c2)nnc1-c1ccc(S(=O)(=O)N2CCOCC2)cc1,1.37%
